Compound activity as filed in PubChem.
Artemis inh: inhibitors of human Artemis endonuclease activity. Q96SD1. 30,000 compounds, 0.78% hits. AID 686954. inhibition, % at 10 µM. recombinant Artemis, quenched FAM hairpin cleavage fluorescence;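 active = at 10 µM dose, at least 30% inhibition, measured as corrected fluorescence normalized to stimulator and neutral control wells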
Target sequence (Q96SD1 whole entry, looked up): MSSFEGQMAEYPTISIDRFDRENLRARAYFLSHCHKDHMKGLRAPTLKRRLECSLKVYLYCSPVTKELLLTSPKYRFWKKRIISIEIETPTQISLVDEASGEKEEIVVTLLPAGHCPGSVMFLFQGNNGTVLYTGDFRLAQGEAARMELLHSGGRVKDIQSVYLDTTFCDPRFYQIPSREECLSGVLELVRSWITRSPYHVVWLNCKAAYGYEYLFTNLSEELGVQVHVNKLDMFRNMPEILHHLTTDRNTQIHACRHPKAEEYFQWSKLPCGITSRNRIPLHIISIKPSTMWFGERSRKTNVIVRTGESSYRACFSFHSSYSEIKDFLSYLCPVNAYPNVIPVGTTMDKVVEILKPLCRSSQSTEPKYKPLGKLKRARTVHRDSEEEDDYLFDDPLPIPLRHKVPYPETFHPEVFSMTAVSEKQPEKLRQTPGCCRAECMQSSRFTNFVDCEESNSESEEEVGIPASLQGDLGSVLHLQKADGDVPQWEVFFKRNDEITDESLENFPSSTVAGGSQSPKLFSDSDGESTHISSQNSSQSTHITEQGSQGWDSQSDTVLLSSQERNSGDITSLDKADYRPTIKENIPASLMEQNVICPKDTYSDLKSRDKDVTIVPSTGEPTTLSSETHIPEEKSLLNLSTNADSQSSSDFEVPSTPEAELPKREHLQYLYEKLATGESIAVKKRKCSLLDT
A number is an active result; n = inactive. This excerpt belongs to a sample that is enriched for hits.

SMILES	Artemis inh
O=C(NCc1ccco1)c1ccccc1NS(=O)(=O)c1ccc2c(c1)OCCO2	n
Cc1cccc(-c2c3c(=O)n(C)c(=O)n(C)c3c3nnc4ccccc4n23)c1	n
COc1ccc(S(=O)(=O)Nc2c3ccccc3nc(=O)n2-c2ccccc2)cc1	n
CC(=O)CSc1nnc(NC(=O)CCc2ccccc2)s1	n
CCCCNC(=O)Nc1ccccn1	n
CC(C)N(CCNC(=O)C1CCC(=O)N1Cc1ccc(F)cc1)Cc1ccccc1 (centres undefined)	n
CCC(C(=O)Nc1cc(C)on1)c1ccccc1 (centres undefined)	n
CSc1ccc(S(=O)(=O)Nc2ccc(NC(C)=O)cc2)cc1	n
COc1ccc2cc3cc(C(=O)Nc4ccccc4N4CCN(C)CC4)oc3nc2c1	n
Cc1ccc2c(c1)c(=O)c1c3n2CCN(C(=O)CCl)C3CC1 (centres undefined)	33.8
O=C(N1CCOCC1)C(F)(F)C(=O)N1CCOCC1	n
COc1ccc(/C=N\NC(=S)SCN2C(=O)C3CCC(C)(C2=O)C3(C)C)cc1 (centres undefined)	n
COc1ccccc1S(=O)(=O)Nc1ccc(-c2nnc3n2CCCCC3)cc1	n
CC(C)C(c1nnnn1C1CCCC1)N1CCCCC1 (centres undefined)	n
Cc1ccc(-c2nc(C3CCN(S(C)(=O)=O)CC3)no2)cc1	n
O=C(NCCO)c1ccc2nc(-c3ccco3)c(-c3ccco3)nc2c1	38
Cc1cc(/C=N/n2cnnc2)c(C)n1-c1ccc(OCc2ccc(Cl)cc2)cc1	33
Cc1nnc(C)n1/N=C/c1cccn1C	n
O=C(Cn1cnc2c(cnn2-c2ccc(F)cc2)c1=O)NCC1CCCO1 (centres undefined)	33.1
O=C(NCCCNC(=O)c1ccco1)c1ccco1	n
Cn1ncc2nnn(-c3ccccc3)c(=O)c21	n
Cc1nn(Cc2c(Cl)cccc2Cl)c(C)c1NC(=O)c1cnn2c(C(F)F)cc(-c3ccccc3)nc12	n
CC(C)c1ccc(Nc2nc(NCc3ccco3)nc(N3CCOCC3)n2)cc1	n
COc1ccc2[nH]c3c(NCCN(C(C)C)C(C)C)ncnc3c2c1	n
COc1ccc(Nc2nc(NCc3ccco3)nc(N/N=C/c3ccccc3)n2)cc1	71.9
SMILES	Artemis inh
CCC(=O)N1CCc2cc(S(=O)(=O)CCC(=O)Nc3ccc(F)c(F)c3)ccc21	n
CSc1ccccc1NC(=O)c1c(Br)cnn1C	n
C=CCSC1=N/C(=C\C=C\c2ccco2)C(=O)S1	n
CCOc1nc(NCc2ccco2)nc(Nc2ccc(OC)cc2)n1	n
Cc1nn(-c2ccc(F)cc2)c2sc(C(=O)N3CCCCCC3)cc12	n
Cc1onc(-c2ccccc2Cl)c1C(=O)N1CCN=C1SCc1cccnc1	n
COc1cccc(C(=O)CSc2nnc(CNc3nc(-c4ccccc4)cs3)n2C)c1	n
O=C(Nc1cccc(Oc2c(F)c(F)c(F)c(F)c2F)c1)N1C[C@@H]2C[C@@H](C1)c1cccc(=O)n1C2	n
Cc1nc(NC(=O)c2cc3c(C)nn(-c4ccccc4)c3s2)sc1C(=O)Nc1ccccc1	83
COc1ccccc1-c1nnc(NC(=O)c2ccc(S(=O)(=O)N(C)C)cc2)o1	n
COc1cc(NCCCC(C)N)c2ncccc2c1 (centres undefined)	55
Cc1[nH]n2c(=O)c3c(nc2c1-c1ccccc1)CCC3	n
Cc1ccc(-c2nnc(SCC(=O)Nc3ccc4c(c3)OCCO4)n2N)cc1	n
C(/C=C/c1ccco1)=N/N1CCN(c2ccccc2)CC1	n
COc1ccc(OC)c(C(C(=O)NCc2ccco2)N(C(=O)Cn2nnc3ccccc32)C(C)C)c1 (centres undefined)	n
Cc1ccc(-c2cc(C(=O)NCc3ccco3)c3ccccc3n2)s1	n
S=c1[nH]nc(C2COc3ccccc3O2)o1 (centres undefined)	31
Brc1ccccc1C1=Nn2c(nnc2-c2ccccc2)SC1	n
O=C(Cc1ccccc1)N/N=C/C=C/c1cccc([N+](=O)[O-])c1	n
CC1CCCCN1S(=O)(=O)c1ccc(C(=O)Nc2nnc(-c3ccccc3Cl)o2)cc1 (centres undefined)	32
O=c1cc(-c2ccccc2)nc2nc(-c3ccco3)[nH]n12	36
CC12CC(NC(=O)N1c1cccc(C(=O)Nc3ncn[nH]3)c1)c1ccccc1O2 (centres undefined)	n
Cc1cc(C)n(-c2nc3ccccc3c(=O)n2OCc2ccc(F)cc2)n1	n
Cc1cc(Cl)cc(C)c1OCC(=O)O	n
CCN(CCO)c1ccc(-n2c(N)c(C(=O)OC)c3nc4ccccc4nc32)cc1	n
Cc1cccc(C)c1NC(=O)/C(=C/c1ccco1)c1ccccc1	n
N=c1c(C(=O)NCc2ccccc2)cc2c(=O)n3ccccc3nc2n1Cc1ccco1	31
O=C(C1CCCN(S(=O)(=O)Cc2ccccc2)C1)N1CCCCC1 (centres undefined)	n
CCCOc1ccc(/C(O)=C2/C(=O)C(=O)N(CCN(C)C)C2c2ccco2)cc1 (centres undefined)	n
COc1ccc(C(N)=O)cc1NC(=O)c1cccc(F)c1	n
